Results: PubChem BioAssay
Several values for one entry are separate records, joined by “and”; a condition that tells them apart may be missing. Equal values may be shown once. Activity calls are given as the source filed them.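 Rule for the calls, unless noted: active = thallium flux through the channel raised or lowered by more than 3 SD from vehicle-only wells, actives on both sides; inactive = the rest.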

Tests used:
[1] = Wnt pathway potentiators raising nuclear beta-catenin – imaging, WNT3A-conditioned medium, mouse C2C12, NPC library, primary screen (AID 1117326; in the data active = nuclear beta-catenin stimulation mostly above about 4.2%, no sharp cut-off; inactive = mostly below about 10%); conditions: stronger effect = higher value
[2] = stimulators of insulin release from INS-1E, primary screen, cell-based, 5 mM glucose, NPC library (AID 1117329;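 active = compound raises insulin release from rat beta cells at 5 mM glucose, no numeric limit stated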); conditions: rat INS-1E insulin secretion, at 10 µM, stronger effect = higher value
[3] = growth inhibition of GSK3B-pretreated HCT116 cells – cell-based, CellTiter-Glo, 0.2 to 20 µM (AID 1117336;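 active = compounds lowering colon cancer cell viability after pretreatment blocking the GSK3B kinase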); conditions: HCT116 viability after GSK3B inhibitor, at 20 µM, stronger effect = higher value
[4] = inhibition of endothelial tube formation, primary screen, imaging, VEGF stimulated, CD31 staining, tube area, NPC library (AID 1117340;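 active = compound that reduces growth-factor-driven endothelial tube area in a mixed cell culture, no cutoff stated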); conditions: VEGF-stimulated ADSC/ECFC co-culture, at 10 µM, stronger effect = higher value
[5] = GLP1 release stimulators, primary, NCI-H716, NPC library (AID 1117341;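 active = compound raises GLP1 secretion from the human gut endocrine cells, with no numeric limit stated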); conditions: NCI-H716 cells, at 10 µM, stronger effect = higher value
[6] = HCT116 colon cancer cell growth inhibition, primary screen, CellTiter-Glo luminescence, NPC library (AID 1117342;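 active = compounds that lower survival of HCT116 colon cancer cells in the luminescence readout, no numeric limit stated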); conditions: at 20 µM (top of the series)
[7] = reduced SW480 viability measured with CellTiter-Glo, NPC library, primary (AID 1117343;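 active = compounds that lower viability of the colon cancer cells in the luminescence readout, with no numeric limit stated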); conditions: CellTiter-Glo luminescence; at 20 µM (top of the series)
[8] = NPC library primary testing for decreased DLD-1 cell viability via CellTiter-Glo (AID 1117346;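 active = compounds that lower survival of DLD-1 colon cancer cells in the luminescence readout, no cutoff given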); conditions: DLD-1 viability, CellTiter-Glo luminescence; at 20 µM (top of the series)
[9] = target: 6-phosphogluconate dehydrogenase, decarboxylating (Homo sapiens) (UniProt P52209); experiment: inhibition of human phosphogluconate dehydrogenase – biochemical, recombinant enzyme, NADPH absorbance, primary screen (AID 1159550;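 active = at least 20% inhibition of 6-phosphogluconate dehydrogenase activity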); conditions: recombinant 6PGD, NADPH absorbance 341 nm; at 10 µM; stronger effect = higher value
[10] = EMT-state selective cytotoxicity in co-culture – imaging, PC-3E GFP, TEM4-18 mCherry, primary screen (AID 1345086;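 active = compounds killing one labelled cell type while sparing the other, by normalised counts and ratio limits, not self-fluorescent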;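 for all read-outs here: cells exposed to compound for 72 h before imaging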;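 for red/green cell ratio (normalised): normalised mesenchymal count divided by normalised epithelial count so high means epithelial killing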); conditions: PC-3E GFP / TEM4-18 mCherry co-culture, imaging cell counts, at 1 µM; for red/green cell ratio (normalised): actives lie on both sides, counts scaled to control wells, 1 = unselective
[11] = MELAS cybrid and Rieske KO viability enhancers – cell-based, MELAS cybrids, Rieske KO mouse fibroblasts, CellTiter-Glo, primary screen (AID 1508586;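 active = mean z-score across replicates of 1.96 or higher in either the MELAS or the Rieske mutant cell line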;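 note: z relative to plate mean and SD of compound and empty wells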); conditions: low glucose
[12] = target: NAD(+) hydrolase SARM1 (Homo sapiens) (UniProt Q6SZW1); experiment: blocking NAD cleavage by SARM1 SAM-TIR – cell lysate, NAD-Glo luminescence (AID 1508614;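 active = compound whose remaining NAD level is above about 45 nM, limit read from the data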;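 note: higher remaining NAD means stronger inhibition of SARM1 NADase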); conditions: SAM-TIR HEK293T lysate NADase, at 1 µM, stronger effect = higher value
[13] = target: Mitogen-activated protein kinase 7 (Homo sapiens) (UniProt Q13164); experiment: Gal4-ERK5 driven luciferase induction – cell-based, HTS, primary screen (AID 1508626;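 active = luciferase signal above three times the same-plate solvent-only control wells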;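 note: luciferase driven by Gal4-ERK5 fusion binding five Gal4 sites before minimal TATA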); conditions: HeLa Gal4-ERK5 transactivation, 18 h, at 5 µM, stronger effect = higher value
[14] = modulation of C. elegans fzo-1 (AID 1259413; call rule not given here;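 note: fzo-1 mutant C. elegans worms in liquid wells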); conditions: C. elegans fzo-1 modulator screen, mean read-out; stronger effect = higher value
F380Y = experiment: BK channel mutant inhibitors and activators – cell-based, U2OS BacMam, thallium flux, beta subunits, selectivity assay, profiling panel (AID 1259406); conditions: U2OS BacMam BK variants, at 30 µM;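 note: initial slope of Thallos dye fluorescence rise after thallium is added; log ratio against the mean of 0.3% DMSO vehicle wells on the same plate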
F380Y/beta1 = experiment: as above; conditions: U2OS BacMam BK variants, at 30 µM
F380Y/beta2Delta = experiment: as above; conditions: U2OS BacMam BK variants, at 30 µM
F380Y/beta4 = experiment: as above; conditions: U2OS BacMam BK variants, at 30 µM
[15] = measured here: epithelial PC-3E GFP cell survival
[16] = measured here: mesenchymal TEM4-18 mCherry cell survival
[17] = MELAS cybrid survival, CellTiter-Glo 48 h, stronger effect = higher value
[18] = Rieske KO mouse fibroblast survival, CellTiter-Glo 72 h

Sequence of NAD(+) hydrolase SARM1 (Homo sapiens) (Q6SZW1 whole entry, looked up, the tested form may be a part): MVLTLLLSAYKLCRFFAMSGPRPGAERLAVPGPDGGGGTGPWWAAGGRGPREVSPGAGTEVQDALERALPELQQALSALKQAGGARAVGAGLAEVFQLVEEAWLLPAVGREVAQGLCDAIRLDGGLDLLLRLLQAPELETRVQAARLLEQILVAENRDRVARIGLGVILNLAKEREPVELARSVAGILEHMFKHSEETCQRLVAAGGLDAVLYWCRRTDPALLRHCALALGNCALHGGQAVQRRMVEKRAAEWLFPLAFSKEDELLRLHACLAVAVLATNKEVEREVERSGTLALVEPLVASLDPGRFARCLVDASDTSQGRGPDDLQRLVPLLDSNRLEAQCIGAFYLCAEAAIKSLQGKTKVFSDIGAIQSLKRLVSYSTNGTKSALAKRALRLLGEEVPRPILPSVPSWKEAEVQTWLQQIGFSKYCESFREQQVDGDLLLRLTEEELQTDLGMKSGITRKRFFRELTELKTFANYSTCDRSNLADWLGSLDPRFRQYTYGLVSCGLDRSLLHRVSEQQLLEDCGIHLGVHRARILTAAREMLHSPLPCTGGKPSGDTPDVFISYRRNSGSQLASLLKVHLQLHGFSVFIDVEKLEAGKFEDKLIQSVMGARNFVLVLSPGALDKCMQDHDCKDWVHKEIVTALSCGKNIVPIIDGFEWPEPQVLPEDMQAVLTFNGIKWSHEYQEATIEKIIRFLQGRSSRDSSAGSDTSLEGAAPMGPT
Sequence of Mitogen-activated protein kinase 7 (Homo sapiens) (Q13164 whole entry, looked up, the tested form may be a part): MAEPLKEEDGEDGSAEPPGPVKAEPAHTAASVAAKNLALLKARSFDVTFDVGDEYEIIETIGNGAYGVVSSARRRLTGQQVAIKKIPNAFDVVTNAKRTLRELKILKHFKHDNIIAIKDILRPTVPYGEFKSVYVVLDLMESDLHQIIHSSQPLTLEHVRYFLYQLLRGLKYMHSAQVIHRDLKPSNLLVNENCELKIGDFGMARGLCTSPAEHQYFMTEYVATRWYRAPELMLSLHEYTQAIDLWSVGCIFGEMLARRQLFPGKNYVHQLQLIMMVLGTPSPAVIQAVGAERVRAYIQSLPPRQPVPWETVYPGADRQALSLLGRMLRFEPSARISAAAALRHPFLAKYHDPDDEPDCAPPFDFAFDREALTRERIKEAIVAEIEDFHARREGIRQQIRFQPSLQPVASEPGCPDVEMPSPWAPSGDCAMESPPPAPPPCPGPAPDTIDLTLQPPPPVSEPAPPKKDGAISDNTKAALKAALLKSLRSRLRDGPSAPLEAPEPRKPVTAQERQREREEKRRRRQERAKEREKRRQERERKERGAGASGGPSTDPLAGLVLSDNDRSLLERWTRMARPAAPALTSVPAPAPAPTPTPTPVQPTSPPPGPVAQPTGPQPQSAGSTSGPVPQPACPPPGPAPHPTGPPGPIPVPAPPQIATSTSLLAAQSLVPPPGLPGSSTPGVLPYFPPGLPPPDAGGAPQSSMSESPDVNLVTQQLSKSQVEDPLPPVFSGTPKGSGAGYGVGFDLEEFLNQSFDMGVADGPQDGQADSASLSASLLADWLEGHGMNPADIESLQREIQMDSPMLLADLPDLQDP
Sequence of 6-phosphogluconate dehydrogenase, decarboxylating (Homo sapiens) (P52209 whole entry, looked up): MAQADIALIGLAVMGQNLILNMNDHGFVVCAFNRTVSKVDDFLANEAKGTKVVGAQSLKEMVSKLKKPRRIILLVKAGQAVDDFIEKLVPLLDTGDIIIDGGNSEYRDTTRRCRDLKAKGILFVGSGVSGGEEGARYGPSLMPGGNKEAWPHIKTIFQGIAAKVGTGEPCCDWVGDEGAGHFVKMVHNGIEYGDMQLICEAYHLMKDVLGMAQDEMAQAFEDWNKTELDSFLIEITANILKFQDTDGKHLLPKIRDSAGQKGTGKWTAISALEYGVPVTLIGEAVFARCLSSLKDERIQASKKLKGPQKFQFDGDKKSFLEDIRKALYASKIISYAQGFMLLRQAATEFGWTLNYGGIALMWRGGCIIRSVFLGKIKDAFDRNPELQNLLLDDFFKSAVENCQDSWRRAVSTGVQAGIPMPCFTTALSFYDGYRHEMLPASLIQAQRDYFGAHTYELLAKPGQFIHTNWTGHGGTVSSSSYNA

CCN(CC)CCCC(C)Nc1ccnc2cc(Cl)ccc12 (configuration not stated)
-0.7%: nuclear beta-catenin stimulation ([1]; stimulation, at 2 µM)
1.2: normalised cell number [10, 16]
0.99: normalised cell number [10, 15]
0.725 and -1.28: z-score [11, 18]
inactive: nuclear beta-catenin stimulation ([1]; at 10 µM) 1.4% | insulin secretion stimulation [2] 11.2% | viability decrease [3] -10.8% | tube area decrease [4] 23% | GLP1 secretion stimulation [5] 6.3% | inhibition of viability [6] 19.9% | viability decrease (inhibition) [7] 31.4% | viability decrease (inhibition) [8] 5.6% | inhibition [9] 7.49% | red/green cell ratio (normalised) [10] 1.21 | z-score [11, 17] 0.423 and -0.395 | remaining NAD [12] 10 nM | luciferase signal [13] 40 AU

CN1C(C(=O)Nc2ccccn2)=C(O)c2ccccc2S1(=O)=O
0.725 and -0.177 and -0.896: z-score [11, 18]
0.96: normalised cell number [10, 15]
inactive: nuclear beta-catenin stimulation ([1]; at 10 µM) 6.3% | insulin secretion stimulation [2] -2.9% | viability decrease [3] -12.7% | tube area decrease [4] 3.1% | GLP1 secretion stimulation [5] 1.4% | inhibition of viability [6] -10.9% | viability decrease (inhibition) [7] 15.6% | viability decrease (inhibition) [8] 12.8% | inhibition [9] 7.63% | mean signal [14] 261 | red/green cell ratio (normalised) [10] 1.3 | z-score [11, 17] -0.176 and -0.255 and -0.0452 | remaining NAD [12] 10 nM | luciferase signal [13] 56 AU | log fold change Tl+ flux (F380Y) 0.0868 | log fold change Tl+ flux (F380Y/beta1) 0.0287 | log fold change Tl+ flux (F380Y/beta2Delta) 0.0109 | log fold change Tl+ flux (F380Y/beta4) -0.0159
0.5%: nuclear beta-catenin stimulation ([1]; stimulation, at 2 µM)
1.24: normalised cell number [10, 16]

Oc1ccc(/C=C/c2cc(O)cc(O)c2)cc1
1.04: normalised cell number [10, 16]
active: tube area decrease [4] 56.1% | inhibition of viability [6] 65% | viability decrease (inhibition) [7] 75.5% | log fold change Tl+ flux (F380Y/beta1) 0.199 | log fold change Tl+ flux (F380Y/beta2Delta) 0.155 | log fold change Tl+ flux (F380Y/beta4) 0.154
inactive: nuclear beta-catenin stimulation ([1]; at 10 µM) 2.4% | insulin secretion stimulation [2] 0.1% | viability decrease [3] 19% | GLP1 secretion stimulation [5] 2.9% | viability decrease (inhibition) [8] 35.3% | inhibition [9] 0.743% | mean signal [14] 256 | red/green cell ratio (normalised) [10] 1.06 | luciferase signal [13] 84 AU | log fold change Tl+ flux (F380Y) 0.101
0.97: normalised cell number [10, 15]
2.2%: nuclear beta-catenin stimulation ([1]; stimulation, at 2 µM)

CN=C(N)NC(=O)Nc1c(C)cccc1C
active: viability decrease (inhibition) [7] -1.5%
-0.4%: nuclear beta-catenin stimulation ([1]; stimulation, at 2 µM)
inactive: nuclear beta-catenin stimulation ([1]; at 10 µM) -1.8% | insulin secretion stimulation [2] -1.2% | viability decrease [3] -12.4% | tube area decrease [4] -1.8% | GLP1 secretion stimulation [5] -0.6% | inhibition of viability [6] 11.3% | viability decrease (inhibition) [8] -0.9%

Cc1noc(NS(=O)(=O)c2ccc(N)cc2)c1C
1.22: normalised cell number [10, 16]
-0.11 and -0.107: z-score [11, 18]
inactive: nuclear beta-catenin stimulation ([1]; at 10 µM) 0.8% | insulin secretion stimulation [2] -1.5% | viability decrease [3] -14.5% | tube area decrease [4] 8.7% | GLP1 secretion stimulation [5] 0.1% | inhibition of viability [6] 0.13% | viability decrease (inhibition) [7] -27% | viability decrease (inhibition) [8] -5.7% | inhibition [9] -15.2% | mean signal [14] 256 | red/green cell ratio (normalised) [10] 1.68 | z-score [11, 17] -0.0643 and 0.19 | remaining NAD [12] 10 nM | luciferase signal [13] 100 AU | log fold change Tl+ flux (F380Y) 0.00425 | log fold change Tl+ flux (F380Y/beta1) -0.0556 | log fold change Tl+ flux (F380Y/beta2Delta) 0.028 | log fold change Tl+ flux (F380Y/beta4) -0.0245
0.73: normalised cell number [10, 15]
0.7%: nuclear beta-catenin stimulation ([1]; stimulation, at 2 µM)

CC(C(=O)O)c1ccc(/C=C2\CCCCC2=O)cc1 (configuration not stated)
-1.5%: nuclear beta-catenin stimulation ([1]; stimulation, at 2 µM)
inactive: nuclear beta-catenin stimulation ([1]; at 10 µM) 0% | insulin secretion stimulation [2] 0% | viability decrease [3] 5.4% | tube area decrease [4] 0.5% | GLP1 secretion stimulation [5] 2.1% | inhibition of viability [6] -19.6% | viability decrease (inhibition) [7] 25.5% | viability decrease (inhibition) [8] -23.7%

CCCCCN=C(N)N/N=C/c1c[nH]c2ccc(OC)cc12
1.08: normalised cell number [10, 16]
active: insulin secretion stimulation [2] 57.5% | viability decrease [3] 118% | tube area decrease [4] 111% | GLP1 secretion stimulation [5] 53.2% | inhibition of viability [6] 125% | viability decrease (inhibition) [7] 159% | viability decrease (inhibition) [8] 102%
1.74: z-score [11, 18]
5.8%: nuclear beta-catenin stimulation ([1]; stimulation, at 2 µM)
inactive: nuclear beta-catenin stimulation ([1]; at 10 µM) -2.1% | inhibition [9] -7.67% | mean signal [14] 250 | red/green cell ratio (normalised) [10] 1.12 | z-score [11, 17] 0.364 | remaining NAD [12] 10 nM | luciferase signal [13] 68 AU
0.96: normalised cell number [10, 15]

Clc1cccc(Cl)c1NC1=NCCN1
0.7%: nuclear beta-catenin stimulation ([1]; stimulation, at 2 µM)
1.52: normalised cell number [10, 16]
1.33: normalised cell number [10, 15]
inactive: nuclear beta-catenin stimulation ([1]; at 10 µM) 0.7% | insulin secretion stimulation [2] 1.9% | viability decrease [3] -10.4% | tube area decrease [4] -5.1% | GLP1 secretion stimulation [5] 1% | inhibition of viability [6] -0.6% | viability decrease (inhibition) [7] -15.3% | viability decrease (inhibition) [8] -4.9% | inhibition [9] 13.3% | mean signal [14] 231 | red/green cell ratio (normalised) [10] 1.14 | z-score [11, 17] -0.353 and 0.0276 and 0.719 | remaining NAD [12] 10 nM | luciferase signal [13] 64 AU | log fold change Tl+ flux (F380Y) 0.0065 | log fold change Tl+ flux (F380Y/beta1) 0.0554 | log fold change Tl+ flux (F380Y/beta2Delta) 0.0431 | log fold change Tl+ flux (F380Y/beta4) -0.00138
0.516 and -0.377 and -0.412: z-score [11, 18]

CCCCCC1Nc2cc(C(F)(F)F)c(S(N)(=O)=O)cc2S(=O)(=O)N1 (configuration not stated)
inactive: nuclear beta-catenin stimulation ([1]; at 10 µM) 0.5% | insulin secretion stimulation [2] 2% | viability decrease [3] 13.4% | tube area decrease [4] 9.2% | GLP1 secretion stimulation [5] -0.1% | inhibition of viability [6] 43% | viability decrease (inhibition) [7] 0.7% | viability decrease (inhibition) [8] 31.7%
-0.2%: nuclear beta-catenin stimulation ([1]; stimulation, at 2 µM)
